Experimental data reported in PubChem BioAssay AID2149 (The Scripps Research Institute Molecular Screening Center, 2009).
Hit rate of the full screen: of about 2,400 compounds, about 1,800 (75%) were called active.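 Rule for the calls: active = inhibition above the primary screen limit, the mean inhibition of all tested compounds plus 3 SD (cut at about 25% in these data); inactive = the rest.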 The set was probably picked from earlier hits. A selection follows.

system: tRNA 2'-phosphotransferase TPT1 [Candida albicans SC5314]; assay: Candida albicans TPT1 inhibitors, confirmation, biochemical, fluorescence polarization, triplicate (AID 2149); settings: recombinant caTPT1, fluorescence polarization, RNase T1 coupled; at 5 µM; hits give high values

Row | SMILES | inhibition
1 | Cc1ccc(-n2c(C)cc(/C=N/Nc3ccc([N+](=O)[O-])cn3)c2C)c(C)c1 | 60.9% (active)
2 | Cc1ccc(CSCC2Nc3ccc(C(=O)N4CCN(c5ccc(F)cc5)CC4)cc3NC2=O)cc1 (stereo unspecified) | 16.1% (inactive)
3 | Cn1ccc(=NC=C(C#N)C#N)c2ccccc21 | 25.4% (active)
4 | CN(C)CCCn1c(N)c(C#N)c2nc(C#N)c(C#N)nc21 | 45.1% (active)
5 | CS(=O)(=O)c1ccc2c(c1)SC1=NC(=O)/C(=C/c3ccco3)C(=N)N12 | 44.3% (active)
6 | Cc1cccc2cc3c(N)c(C(=O)N4CCCc5ccccc54)sc3nc12 | 51.9% (active)
7 | CC(C)(C)c1ccc(/C=C2\Oc3c(ccc(O)c3CN3CCN(CCO)CC3)C2=O)cc1 | 37.2% (active)
8 | Cn1cccc1/C=C1\SC(=S)N(NC(=O)c2ccc(Cl)cc2)C1=O | 101% (active)
9 | O=S(=O)(O)Oc1c[nH]c2ccccc12 | 35.9% (active)
10 | COc1ccccc1/C=N/Nc1nc(C)c(C(C)=O)s1 | 33.1% (active)
11 | CCCCCCc1cc2cc(-c3nnc(-c4ccccc4)o3)c(=O)oc2cc1O | 117% (active)
12 | Cc1c(C(=O)OC(C)C)sc(NC(=O)c2cccnc2)c1C#N | 26% (active)
13 | CN1C(=O)/C(=C\c2ccc(-c3ccccc3)o2)SC1=S | 79.6% (active)
14 | CCN(CC)c1ccc2cc(C(N)=O)/c(=N\NC(=O)c3ccncc3)oc2c1 | 139% (active)
15 | CCOc1ccc2nc(/N=C/c3nc(-c4ccccc4)oc3O)sc2c1 | 58.6% (active)
16 | CC[n+]1cc(C)ccc1/C=C/c1ccc(N(C)C)cc1 | 42.1% (active)
17 | CCOC(=O)/C(C#N)=C/c1ccc(N2CCCCC2)cc1 | 126% (active)
18 | Cc1ccc2cc(/C=N/Nc3ccc(C(=O)O)cc3)c(Cl)nc2c1 | 35.9% (active)
19 | CN1/C(=c2/s/c(=C3/C(=O)N(c4ccccc4)NC3=Nc3ccccc3)n(C)c2=O)C(C)(C)c2ccccc21 | 81% (active)
20 | CC(=O)c1cc(NC(=O)c2ccccc2)c(=O)oc1/C=C/N(C)C | 118% (active)
21 | COc1cc(N2CCCC2)c(OC)cc1/C=C(/C#N)c1cccc(Br)c1 | 68.1% (active)
22 | C=CCC1=C/C(=C\c2c(N)n3nc(CC(=O)N4CCOCC4)sc3nc2=O)C=C(OC)C1=O | 104% (active)
23 | CC1CCN(C(=O)c2ccc3c(c2)NC(=O)CN3)CC1 | 39.9% (active)
24 | CC1=CC2=NC(=O)/C(=C/c3coc4ccccc4c3=O)C(=N)N2O1 | 34% (active)
25 | COc1ccc(C2=NN(C(=O)c3ccccc3C(=O)O)C(c3ccccc3O)C2)cc1 (stereo unspecified) | 26.3% (active)
26 | Cc1cc(/C=N/Nc2ccc([N+](=O)[O-])cn2)c(C)n1-c1cccc(C(=O)O)c1 | 54.5% (active)
